Screening data: PubChem, National Center for Advancing Translational Sciences (NCATS)
Hits are enriched below; roughly 4.6% of the tested compounds scored in any of these assays.
Epigenetic reg: derepresses silenced GFP reporter in murine cells; 280,000 compounds, 0.2% hits; Potency, µM (highest dose often 53.9 µM), without a hit: top-dose GFP activation, hits mostly activators; murine LDR cells, GFP reporter derepression, 30 h; AID 1865; active = well fitted activation curve with a large enough effect; inconclusive = small, poorly fitted or top-dose-only effect; also: potency is read from the fitted curve at half-maximal effect; % of control where 0% means no effect; nearly all actives have a fitted effect of over 60% in size
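Murine LDR cells carrying a silenced, genomically integrated CMV-driven GFP reporter were exposed to compound for 30 hours at 37 C. After PBS washes, GFP-positive cells (20–120 um objects) were counted by laser-scanning microplate cytometry.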
D1 antagonist: antagonists of human D1 dopamine receptor; P21728; HEK293 TREx D1 cells, calcium flux, dopamine EC80; active compounds read low; activity change, negative = inhibition, % at 10 µM; 360,000 compounds, 3.2% hits; AID 504652; in the data active = activity change below about -30%; also: % is scaled to controls: 0 for no effect and ±100 for the full control effect
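Tetracycline-induced HEK293 Trex D1 cells, force-coupled to calcium, dye-loaded; compounds added and read 180 s, then EC80 dopamine added and calcium flux tracked kinetically another 180 s.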
D1 ag: activates the human D1 dopamine receptor; 360,000 compounds, 1% hits; AID 504660; activation, % at 2 µM; P21728; HEK293 T-REx D1 cells, calcium flux, agonist mode; also: 0% is about no effect
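Agonism was scored from calcium flux recorded over 180 s (1 read/s) after pintool compound addition, following a 10-cycle baseline. Cells were inducible force-coupled HEK293 TREx D1, plated overnight at 30 C and loaded with no-wash calcium dye.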
D1 PAM: enhances dopamine response at the human D1 receptor. P21728. HEK293 TREx D1 cells, calcium flux, dopamine EC20 potentiation. potentiation, % at 10 µM. 360,000 compounds, 0.036% hits. AID 504651; in the data active = potentiation above about 30%; also: 0% is about no effect
TRHR PAM: allosteric enhancers of human TRH receptor | P34981 | AID 493056 | enhancement, % at 2 µM | TRHR cells, fluo-8 calcium fluorescence, EC20 TRH enhancement | 360,000 compounds, 0.66% hits; in the data active = enhancement above about 30%; also: 0% is about no effect
Target sequence (P34981 whole entry, looked up): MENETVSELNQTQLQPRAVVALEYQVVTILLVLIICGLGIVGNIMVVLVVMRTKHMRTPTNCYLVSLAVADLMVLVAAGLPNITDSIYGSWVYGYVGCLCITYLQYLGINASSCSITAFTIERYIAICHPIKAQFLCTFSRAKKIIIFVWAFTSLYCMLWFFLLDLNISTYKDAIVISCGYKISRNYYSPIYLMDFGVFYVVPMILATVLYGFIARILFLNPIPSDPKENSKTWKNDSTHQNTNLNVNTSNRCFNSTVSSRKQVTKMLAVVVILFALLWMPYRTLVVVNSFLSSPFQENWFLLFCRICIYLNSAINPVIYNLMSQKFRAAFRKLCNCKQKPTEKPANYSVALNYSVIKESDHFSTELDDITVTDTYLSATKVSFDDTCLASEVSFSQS
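Enhancer read-out: after compound pinning and an initial kinetic agonist-mode read, an EC20 of TRH (10 nM final) was injected and fluo-8 calcium signal (Ex 480/Em 530) followed at 1 s/cycle for 100 cycles in TRHR-expressing cells.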
TRHR agonist: TRH receptor (human) agonism; TRHR cells, calcium flux fluo-8, FDSS agonist mode; activation, % at 2 µM; 360,000 compounds, 0.18% hits; P34981; also: 0% is about no effect
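Agonist-mode FDSS calcium read (Ex 480/Em 530, 1 s cycles) in 1536-well TRHR cells with fluo-8 dye, after 10-cycle baseline and 23 nL compound addition; TRH at EC20 (10 nM final) added afterwards for the enhancer phase.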
* hit, by the source's call; ? = inconclusive; . = no result given; ! = a repeat was not active; [ ] = remark or other dose. Rule as the data show it, unless noted: active = activation above about 30%; inactive = the rest.

SMILES	Epigenetic reg	D1 antagonist	D1 ag	D1 PAM	TRHR PAM	TRHR agonist
O=C1c2ccccc2C(=O)N1SC1CCCCC1	?	17.3	2.5	5.3	-3.6	11.4
CCN(CC)C(=O)N[C@H]1C[C@@H]2c3cccc4[nH]cc(c34)C[C@H]2N(C)C1	0.1%	-89.5*	2.0	-5.8	-4.8	1.6
CN1C[C@H](CNC(=O)OCc2ccccc2)C[C@H]2c3cccc4c3c(cn4C)C[C@@H]21	0.6%	.	.	.	.	.
O=C1C2CCN(CC2)C1Cc1ccccc1O (stereo not given)	-0.8%	16.9	3.8	0.1	5.6	0.5
CCOc1cc2c(cc1OCC)-n1cccc1C(c1ccc(F)c(OC)c1)NC2 (stereo not given)	.	-42.5*	65.7*	-6.2	-10.1	3.9
CN1C(=O)C(=Cc2ccc(N3CCOCC3)o2)C(=O)N(C)C1=S	0.4%	5.7	18.4	-0.4	6.6	13.1
CN1CCc2cc(O)cc3c2C1Cc1ccc(O)c(O)c1-3 (stereo not given)	1.2%	.	.	.	.	.
NCCc1cccc(O)c1	2.1%	.	.	.	.	.
CN1CCN(c2ccc([N+](=O)[O-])c(Sc3nncn3C)c2)CC1	-3.4%	-1.2	1.0	-6.5	0.0	0.7
Cc1ccc(-n2c(O)c(C=NC3CCCCC3N)c(=O)[nH]c2=O)cc1C (stereo not given)	-8.6%	1.1	2.4	-3.5	-6.2	0.6
O=C(Nc1ccon1)c1cccn(Cc2cccc([N+](=O)[O-])c2)c1=O	0.0%	.	2.9	-1.1	13.0	-1.0
CCN(CC)c1ccc(CNCCc2ccccc2F)cc1	2.4%	21.6	45.5*	-5.8	3.5	1.0
Cc1cc(N2CCCC2)ccc1C=C(C#N)C#N	?	-33.0*	32.4*	1.2	26.6	9.8
O=C(COc1cc(Cl)ccc1Cl)Nc1ccc(Cl)cc1C(=O)c1ccccc1	-1.6%	11.0	-3.0	1.1	-2.2	-0.4
Fc1ccc2c(c1)nnn2C1CCN(Cc2ccccc2)CC1	2.9%	-33.2*	0.9	-19.6	0.0	-1.0
COc1ccc2c(c1OC)CN1CCc3cc4c(cc3C1C2)OCO4 (stereo not given)	.	-80.1*	1.3	-9.3	-3.8	0.5
CCCN1CCCC2Cc3nc(N)ncc3CC21 (stereo not given)	0.0%	.	.	.	.	.
COC(=O)COc1cc(Cl)c(Cl)cc1Cl	0.1%	.	.	.	.	.
CN1CC(C(=O)c2cccc(C(F)(F)F)c2)C(c2ccc(Cl)cc2)C1 (stereo not given)	.	-6.4	30.8*	-9.9	4.0	-1.1
COc1ccc2c(c1OC)CN1CCc3cc4c(cc3[C@H]1C2)OCO4	-1.4%[16.9 µM]	-80.4*	1.2	-13.3	10.9	0.0
CCc1nc(SC)ncc1C(=O)Nc1ccc(Cl)cc1C(=O)c1ccccc1	-1.2%	16.9	1.5	6.6	-0.5	-0.4
COc1ccccc1N=Cc1c(O)n(C)c(=O)n(C)c1=O	0.9%	-35.4*	2.2	0.1	-1.1	-0.5
CN1CCN(c2ccc([N+](=O)[O-])c(Sc3ccccn3)c2)CC1	9.8%	-70.0*	2.7	-7.2	3.2	-0.2
CC(=O)OC1CC[C@]2(C)C(CCC3C2CC[C@]2(C)C(C4=CC(=O)OC4)C(OC(C)=O)CC32O)C1 (stereo not given in full)	-0.5%	.	.	.	.	.
C(=C\c1ccccc1)/CN1CCN(CCOC(c2ccccc2)c2ccccc2)CC1	0.0%	.	.	.	.	.
SMILES	Epigenetic reg	D1 antagonist	D1 ag	D1 PAM	TRHR PAM	TRHR agonist
CC1(C)C[C@H]2C=C(C=O)[C@]3(C=O)C[C@]3(C)[C@H]2C1	0.1%	-56.8*	1.8	-3.9	-19.0	1.1
O=C1CC[C@@]2(O)C3Cc4ccc(O)c5c4C2(CCN3CC2CC2)[C@H]1O5 (stereo not given in full)	1.0%	.	.	.	.	.
Oc1cccc2cccnc12	3.98µM*	-4.0	1.7	-11.5	-7.0	0.0
O=c1c2ccccc2nc(/C=C/c2ccccc2F)n1-c1cccc(O)c1	-1.6%	2.2	0.5	-0.8	-5.2	0.4
CN(C)C1C(=O)C(C(N)=O)=C(O)[C@@]2(O)C(=O)C3=C(O)c4c(O)ccc(Cl)c4[C@](C)(O)C3CC12 (stereo not given in full)	8.0%	.	.	.	.	.
CCOC(=O)C1(CCc2ccccc2)CCN(Cc2csc(C(C)=O)c2)CC1	0.0%	-5.9	1.8	-1.9	-3.1	-0.6
COc1cc2c(cc1OC)CN(c1ccc([N+](=O)[O-])c(C(F)(F)F)c1)CC2	13.8%	-18.3	3.4	-8.0	36.5*	0.3
CN1CCN(c2ccc(S(C)(=O)=O)cc2[N+](=O)[O-])CC1	2.2%	4.8	3.4	5.3	-15.5	0.1
CCN1C(=O)C(=Cc2ccc(N3CCOCC3)o2)C(=O)N(CC)C1=S	0.7%	-0.7	65.9*	-1.7	2.3	25.8
Cc1[nH]c2c(C(F)(F)F)cccc2c1CCN	-2.1%	8.3	9.0	1.9	6.3	1.8
CC(Cc1ccccc1)NCC(=O)Nc1cc(N(C)C)nc2ccccc12 (stereo not given)	-5.4%	-50.1*	-0.6	8.7	-7.8	-0.1
c1ccc(CNc2c3c(nc4ccccc24)CCC3)cc1	-2.1%	-49.8*	22.4	-19.8	8.4	0.3
C=C(C)C1Cc2c(ccc3c2OC2COc4cc(OC)c(OC)cc4C2C3=O)O1 (stereo not given)	2.5%	.	.	.	.	.
Cc1[nH]c2ccccc2c1CCNCc1ccco1	.	-40.7*	10.9	-2.7	2.1	1.3
CN1C[C@H](CO)C[C@@H]2c3cccc4[nH]cc(c34)C[C@H]21	.	-42.5*	1.0	-7.5	0.9	0.4
COc1ccc(C2NCc3ccc4c(c3-n3cccc32)OCO4)cc1O (stereo not given)	0.0%	-36.3*	54.6*	-2.9	2.0	4.6
CN1C[C@H](CNC(=O)OCc2ccccc2)C[C@@H]2c3cccc4c3c(cn4C)C[C@H]21	-1.6%	-86.8*	37.4*	-4.2	6.8	10.8
O=P(CCl)(Nc1ccccc1)C(Cl)(Cl)Cl (stereo not given)	-2.7%	-40.9*	-0.2	1.4	-4.4	-0.1
FC(F)(F)c1cccc(N2CCNCC2)c1	4.0%	-31.9*	4.4	-3.1	-0.3	0.4
COc1cc2[nH]c(=O)n(-c3ccc(C)cc3)c(=O)c2cc1OC	1.5%	-44.2*!	1.0	0.9	2.2	-0.1
NC(=NCc1ccc(Cl)cc1)SCCCc1cnc[nH]1	2.1%	.	.	.	.	.
CC(C)(C)c1o[nH]c(=O)c1C[C@H](N)C(=O)O	-0.2%	.	.	.	.	.
Cc1c(CC(=O)N2C[C@H]3C[C@@H](C2)c2cccc(=O)n2C3)c(=O)oc2cc(O)c(Cl)cc12	.	-46.6*	1.7	-0.2	12.3	-0.1
CC1CC(C)CN(CC(=O)c2ccc(OC(F)F)cc2)C1 (stereo not given)	1.0%	-2.9	1.1	-2.0	-2.2	0.0
C[N+]1([O-])CCC[C@@H]1c1cccnc1 (stereo not given in full)	2.1%	.	.	.	.	.
COc1ccc2c(c1OC)C(=O)O[C@H]2[C@H]1c2cc3c(cc2CCN1C)OCO3	0.0%[16.9 µM]	.	.	.	.	.
